Unmarked numbers belong to inactive results.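 The calls were made as follows: active = MAPPIT score above the 99th percentile of random reference set scores in the same batch; inactive = at or below it.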

Experiment in all cases: MAPPIT interaction score (arbitrary units); higher = stronger binary interaction signal, active = hit call of the paper
The target in one assay is CG14767. As to conditions: pair source set: RRS. The procedure: (§1)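 MAPPIT in HEK293T cells: Drosophila bait and prey ORFs (from the FlyBi ORF collection) were co-transfected in quadruplicate, with two wells stimulated by erythropoietin. Interaction-dependent JAK-STAT activation was read out with a STAT-responsive firefly luciferase reporter. Positive calls use the 99th percentile of random reference set (RRS) scores within each batch […]. Batches Dvs01 and Dvs02 used the N-N configuration and Dvs04 the N-C configuration. Pairs come from FlyBi screens, CuraGen, DPiM, Finley Y2H, Lit-BM-16, Lit-BS-16 and RRS.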

For a further assay, the target named is CG30472. As to conditions: MAPPIT configuration: N-N; pair source set: RRS. The procedure:
as §1

The next assay deals with trbd. The note with it: MAPPIT configuration: N-N; pair source set: screen_1. How it is done:
as §1
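Also: HEK293T cells with Epo stimulation, STAT-responsive firefly luciferase reporter, fold induction versus unstimulated cells divided by the larger fold induction of two negative controls lacking either bait or prey.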

B1: nAChRbeta1 (protein)
chain: MESSCKSWLLCSILVLVAFSLVSASEDEERLVRDLFRGYNKLIRPVQNMTQKVGVRFGLAFVQLINVNEKNQVMKSNVWLRLVWYDYQLQWDEADYGGIGVLRLPPDKVWKPDIVLFNNADGNYEVRYKSNVLIYPTGEVLWVPPAIYQSSCTIDVTYFPFDQQTCIMKFGSWTFNGDQVSLALYNNKNFVDLSDYWKSGTWDIIEVPAYLNVYEGDSNHPTETDITFYIIIRRKTLFYTVNLILPTVLISFLCVLVFYLPAEAGEKVTLGISILLSLVVFLLLVSKILPPTSLVLPLIAKYLLFTFIMNTVSILVTVIIINWNFRGPRTHRMPMYIRSIFLHYLPAFLFMKRPRKTRLRWMMEMPGMSMPAHPHPSYGSPAELPKHISAIGGKQSKMEVMELSDLHHPNCKINRKVNSGGELGLGDGCRRESESSDSILLSPEASKATEAVEFIAEHLRNEDLYIQTREDWKYVAMVIDRLQLYIFFIVTTAGTVGILMDAPHIFEYVDQDRIIEIYRGK
Regarding B1, the MAPPIT interaction score with CG14767 (MAPPIT configuration: N-C) was 0.324; in the assay with CG14767 (MAPPIT configuration: N-N), 0.0737; in the assay with CG30472 it was -0.0464.

B2: CG5902 (protein)
chain: MSNSHYNNYQQQQPHSSNGDPEYQHQQMVHQPQRFSNGHGMKTVAVPDMCLFCFEVLDCELNNVDGPSVPVFSNDAYPLFVTWKIGRDKRLRGCIGTFSAMELHHGLREYALTSAFKDSRFAPISRDELPRLTVSVSILQNFEEAQGHLDWQLGVHGIRIEFLTERGCKRTATYLPQVATEQGWDQLQTIDSLLRKGGYRAAITPETRKSIKLTRYRSQEIQMHYKEYREYQERRAQFGKVQC
For the molecule B2, the MAPPIT interaction score with trbd was 2.52 (active).

Values taken from the supplement of paper PMC10105736.
